Measured values as given in PubChem BioAssay AID2253 (Southern Research Specialized Biocontainment Screening …, 2010).
Out of some 2,200 compounds screened, about 1,300 (59%) were called active. How the calls were made is not given here. So high a share suggests a set chosen from earlier hits. Only a sample is shown. Entries with a potency or affinity are not part of this list.

Assay: THP-1 cell cytotoxicity, dose response, cytotoxicity control for Salmonella PhoP regulon inhibitors, S. typhimurium screen hits (AID 2253)
Conditions: THP-1 viability, CellTiter-Glo luminescence, 72 h; series mostly up to 50 µM

Question: With `Cc1ccc(CCNC(=O)C2CCCN(S(=O)(=O)c3c(C)noc3C)C2)cc1` (centres undefined) as the compound, how does the outcome read?
Answer: inactive

Question: For `Cc1ccc(CCNC(=O)C2CCN(S(=O)(=O)N3CCCC3)CC2)cc1`, which outcome is on record?
Answer: inactive

Question: For `O=C(CSc1nccc(=O)[nH]1)N1c2ccccc2CCc2ccccc21`, which outcome is on record?
Answer: inactive

Question: Which outcome does the source give for `CCN(CCO)Cc1csc2ccccc12` here?
Answer: inactive

Question: Which outcome does the source give for `Cc1nc2ccccn2c1C(=O)N/N=C/c1ccccc1[N+](=O)[O-]` here?
Answer: inactive

Question: With `O=C(N/N=C/c1cccn1-c1ccc([N+](=O)[O-])cc1)C(O)c1ccccc1` (centres undefined) as the compound, how does the outcome read?
Answer: inactive

Question: Which outcome does the source give for `Cc1cc(C(=O)N/N=C/c2cccc([N+](=O)[O-])c2O)n[nH]1` here?
Answer: inactive

Question: For `Cc1cc(C(=O)N/N=C/C=C/c2ccc3c(c2)OCO3)n[nH]1`, which outcome is on record?
Answer: inactive

Question: With `CC1(C)CC2CC(C)(CN2C(=O)COC(=O)c2n[nH]c(=O)c3ccccc23)C1` (centres undefined) as the compound, how does the outcome read?
Answer: inactive

Question: For `CCOC(=O)c1sc2nccc(N(C)C)c2c1N=CNOCc1c(F)cccc1Cl`, which outcome is on record?
Answer: inactive

Question: For `O=C(Cn1cnc2ccccc2c1=O)NCc1ccco1`, which outcome is on record?
Answer: inactive

Question: For `O=C(CCCNS(=O)(=O)c1ccccc1)NCc1ccco1`, which outcome is on record?
Answer: inactive

Question: With `O=C1CSC(=S)N1c1ccc(F)cc1` as the compound, how does the outcome read?
Answer: inactive

Question: For `COc1ccc(OC)c(C(=O)C2COC(=O)C2)c1` (centres undefined), which outcome is on record?
Answer: inactive

Question: With `Cc1cc2ncn(CC(O)COc3cccc(C(=O)O)c3)c2cc1C` (centres undefined) as the compound, how does the outcome read?
Answer: inactive

Question: Which outcome does the source give for `COc1ccc(C2C(C(=O)c3cccs3)=C(O)C(=O)N2c2nnc(C)s2)cc1OC` (centres undefined) here?
Answer: inactive

Question: For `Clc1ccccc1OCCn1ccnc1`, which outcome is on record?
Answer: inactive

Question: Which outcome does the source give for `Brc1ccc(OCCn2ccnc2)cc1` here?
Answer: inactive

Question: Which outcome does the source give for `COc1ccc2c(c1)cc1n2CCN2CCCN=C12` here?
Answer: inactive

Question: With `CCn1cc(C(=O)NCc2ccncc2)c(=O)c2cc(F)c(N3CCN(C(=O)c4ccco4)CC3)cc21` as the compound, how does the outcome read?
Answer: inactive

Question: For `O=C(CCCOc1ccccc1)N1CCCc2ccccc21`, which outcome is on record?
Answer: inactive

Question: With `O=C1CC(N2CCN(Cc3ccccc3)CC2)C(=O)N1c1ccccc1` (centres undefined) as the compound, how does the outcome read?
Answer: inactive

Question: With `C(=N\N1CCN(Cc2ccccc2)CC1)/c1cccnc1` as the compound, how does the outcome read?
Answer: inactive

Question: For `CC(C)(C)c1ccc(-c2n[nH]c(=S)n2/N=C/c2ccncc2)cc1`, which outcome is on record?
Answer: inactive

Question: With `O=C(CCN1CCc2ccccc2C1)Nc1ccccc1F` as the compound, how does the outcome read?
Answer: inactive

Question: With `CCn1nnc(-c2ccccc2NC(=O)c2ccc(-n3cnnn3)cc2)n1` as the compound, how does the outcome read?
Answer: inactive

Question: For `N#Cc1nc(-c2cccs2)oc1NCCCN1CCOCC1`, which outcome is on record?
Answer: inactive

Question: With `CCOc1ccc(/C(O)=C2\C(=O)C(=O)N(CCN(C)C)C2c2cccc(OC)c2OC)cc1Cl` (centres undefined) as the compound, how does the outcome read?
Answer: inactive

Question: For `O=C(CCn1nnc(-c2cccs2)n1)NCc1ccccc1Cl`, which outcome is on record?
Answer: inactive

Question: For `COc1ccc(C(=O)COc2nc(C)cc(C)c2C#N)cc1`, which outcome is on record?
Answer: inactive

Question: Which outcome does the source give for `CCc1nc2cc(Cl)c(Cl)cc2[nH]1` here?
Answer: inactive

Question: For `CC(=O)Nc1c(O)nc(SCC(=O)N2CCN(c3ccc(F)cc3)CC2)[nH]c1=O`, which outcome is on record?
Answer: inactive

Question: Which outcome does the source give for `O=C(NCCCN1CCCC1=O)c1ccc(Cl)c(NS(=O)(=O)c2ccc(F)cc2)c1` here?
Answer: inactive

Question: Which outcome does the source give for `CC(C)(C)NC(=O)CSc1nnc(-c2ccncc2)o1` here?
Answer: inactive

Question: With `CC(=O)NCCOc1c(C)cc(S(N)(=O)=O)cc1C` as the compound, how does the outcome read?
Answer: inactive

Question: For `Cn1cccc1CC(=O)N/N=C/C(Cl)=C/c1ccccc1`, which outcome is on record?
Answer: inactive

Question: Which outcome does the source give for `CC1(C)CC(=O)c2c(nc3ccccc3c2N)C1` here?
Answer: inactive

Question: For `Cc1cc(C(=O)N2CCN(C/C=C/c3ccccc3)CC2)no1`, which outcome is on record?
Answer: inactive

Question: For `CC(CCc1ccccc1)NC(=O)c1ccccc1` (centres undefined), which outcome is on record?
Answer: inactive

Question: Which outcome does the source give for `COCc1cc(C)nc(N2CCc3ccccc32)c1C#N` here?
Answer: inactive

Question: Which outcome does the source give for `COc1ccc(-c2cnn3c(N)c(S(=O)(=O)C(C)(C)C)cnc23)cc1` here?
Answer: inactive

Question: For `COc1cc(C2NC(=O)NC(c3ccccc3)=C2C(C)=O)ccc1OCC(=O)O` (centres undefined), which outcome is on record?
Answer: inactive

Question: With `Brc1ccc(NC2=Nc3ccccc3CC2)cc1` as the compound, how does the outcome read?
Answer: inactive

Question: For `COc1ccc(S(=O)(=O)n2nc(OC(=O)c3cccs3)cc2N)cc1`, which outcome is on record?
Answer: inactive

Question: For `Nc1cc(N)nc(SCC(=O)Nc2ccc3c(c2)OCCCO3)n1`, which outcome is on record?
Answer: inactive

Question: With `Cc1ccc2cc(C(=O)O)c(C)nc2c1` as the compound, how does the outcome read?
Answer: inactive

Question: With `O=C(NCc1cccnc1)c1ccc(Cl)cc1[N+](=O)[O-]` as the compound, how does the outcome read?
Answer: inactive

Question: Which outcome does the source give for `Cc1cc([N+](=O)[O-])cc2ncccc12` here?
Answer: inactive

Question: With `CCOc1cc(C2C(C(=O)OC)=C(C)N=C3SCCC(=O)N32)ccc1OC(C)=O` (centres undefined) as the compound, how does the outcome read?
Answer: inactive

Question: For `COc1ccc(Oc2coc3cc(OC(=O)c4cccs4)ccc3c2=O)cc1`, which outcome is on record?
Answer: inactive

Question: For `Cc1cc(C)nc(N(C#N)C(C)C(=O)N(C)C)n1` (centres undefined), which outcome is on record?
Answer: inactive

Question: Which outcome does the source give for `Cc1cccnc1N(C(=O)Nc1ccccc1)C1=NCC(C)(C)S1` here?
Answer: inactive

Question: For `O=C(NC(=Nc1ccccc1)N1CCOCC1)Nc1ccccc1`, which outcome is on record?
Answer: inactive

Question: With `OC(COCc1cccs1)CN1CCN(c2ccccn2)CC1` (centres undefined) as the compound, how does the outcome read?
Answer: inactive

Question: Which outcome does the source give for `CCCCOC(=O)CCNc1n[nH]c(=O)[nH]c1=O` here?
Answer: inactive

Question: For `Clc1ccc(CNCc2cccs2)cc1Cl`, which outcome is on record?
Answer: inactive

Question: Which outcome does the source give for `O=C(Cc1cn2ccsc2n1)Nc1ccccc1Oc1ccccc1` here?
Answer: inactive

Question: With `Cc1ccc(S(=O)(=O)NCCC(=O)OCn2nnc3ccccc3c2=O)cc1` as the compound, how does the outcome read?
Answer: inactive

Question: With `CN(C(=O)/C=C/c1ccccc1)C1CCS(=O)(=O)C1` (centres undefined) as the compound, how does the outcome read?
Answer: inactive

Question: For `CNC(=O)c1ccc(-c2ccc(F)cc2)s1`, which outcome is on record?
Answer: inactive

Question: Which outcome does the source give for `CCCSc1nc(N2CCCC2)c2c(c1C#N)CC(C)(C)OC2` here?
Answer: inactive

Question: For `C=CCNC(=O)c1ccc(N(C)S(=O)(=O)c2ccc(OC)cc2)cc1`, which outcome is on record?
Answer: inactive

Question: With `CC1CN(C(=O)CCc2ccccc2)C(C)CN1C(=O)CCc1ccccc1` (centres undefined) as the compound, how does the outcome read?
Answer: inactive

Question: Which outcome does the source give for `O=C(c1ccc(Cl)cc1Cl)C1(n2cncn2)Oc2ccccc2C1O` (centres undefined) here?
Answer: inactive

Question: With `Cc1ccc(C(=O)NCc2ccc(Cl)cc2)o1` as the compound, how does the outcome read?
Answer: inactive

Question: For `O=[N+]([O-])c1ccc(-c2ccn[nH]2)o1`, which outcome is on record?
Answer: inactive

Question: For `CN(c1ccccc1)S(=O)(=O)c1ccc(C(=O)Nc2nnc(-c3ccc(F)cc3)o2)cc1`, which outcome is on record?
Answer: inactive

Question: With `COc1cccc(OC)c1C(=O)NC(=S)Nc1cc(-c2nc3ccccc3[nH]2)ccc1Cl` as the compound, how does the outcome read?
Answer: inactive

Question: Which outcome does the source give for `COC(=O)c1c(C(=O)OC)c(-c2cccc(C)c2)n2c1CS(=O)(=O)C2` here?
Answer: inactive

Question: For `CCn1cc(C(C)(C)C)c(C#N)c1NC(C)=O`, which outcome is on record?
Answer: inactive

Question: For `O=C(Cn1cnc2scc(-c3ccccc3)c2c1=O)N1CCOCC1`, which outcome is on record?
Answer: inactive

Question: With `C=CC1=C(C(=O)O)N2C(=O)[C@@H](NC(=O)/C(=N/OCC(=O)O)c3csc(N)n3)[C@H]2SC1` as the compound, how does the outcome read?
Answer: inactive

Question: With `CC(C)(C)c1n[nH]c(=S)n(/N=C/c2cccs2)c1=O` as the compound, how does the outcome read?
Answer: inactive

Question: Which outcome does the source give for `Cc1ccsc1/C=N/NC(=O)Cn1cnc2ccccc21` here?
Answer: inactive
